# Screening results from PubChem.
# Pol iota inh: DNA polymerase iota (human) inhibition. Pol iota fluorescent replication assay, 10 min. Potency, µM (highest dose often 115 µM), usual class: inhibitors. actives 1% (n = 390,000). AID 588590
#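 Pol iota at 10 nM preincubated 15 min with compounds at room temperature; reaction started with fluorescent substrate, 50 nM final. Fluorescence read kinetically at 0 and 10 min; buffer-only wells as negative control.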
# Pol beta inh: DNA polymerase beta (human) inhibition. Pol beta primer extension/strand displacement, fluorescence kinetic. Potency, µM (series often up to 114 µM), actives largely listed as inhibitors. actives 1.3% (n = 340,000)
#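 Enzyme-only controls used 10 nM Pol beta; buffer lacking enzyme served as negative control. Compound preincubated 15 min, then 50 nM substrate added; 0 and 10 min reads at room temperature.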
# Pol eta inh-1: DNA polymerase eta (human) inhibition | actives 1.2% (n = 390,000) | recombinant Pol eta, fluorescent DNA replication assay | Q9Y253 | Potency, µM (top dose mostly 114 µM), usual class: inhibitors
# Target sequence (Q9Y253 whole entry, looked up): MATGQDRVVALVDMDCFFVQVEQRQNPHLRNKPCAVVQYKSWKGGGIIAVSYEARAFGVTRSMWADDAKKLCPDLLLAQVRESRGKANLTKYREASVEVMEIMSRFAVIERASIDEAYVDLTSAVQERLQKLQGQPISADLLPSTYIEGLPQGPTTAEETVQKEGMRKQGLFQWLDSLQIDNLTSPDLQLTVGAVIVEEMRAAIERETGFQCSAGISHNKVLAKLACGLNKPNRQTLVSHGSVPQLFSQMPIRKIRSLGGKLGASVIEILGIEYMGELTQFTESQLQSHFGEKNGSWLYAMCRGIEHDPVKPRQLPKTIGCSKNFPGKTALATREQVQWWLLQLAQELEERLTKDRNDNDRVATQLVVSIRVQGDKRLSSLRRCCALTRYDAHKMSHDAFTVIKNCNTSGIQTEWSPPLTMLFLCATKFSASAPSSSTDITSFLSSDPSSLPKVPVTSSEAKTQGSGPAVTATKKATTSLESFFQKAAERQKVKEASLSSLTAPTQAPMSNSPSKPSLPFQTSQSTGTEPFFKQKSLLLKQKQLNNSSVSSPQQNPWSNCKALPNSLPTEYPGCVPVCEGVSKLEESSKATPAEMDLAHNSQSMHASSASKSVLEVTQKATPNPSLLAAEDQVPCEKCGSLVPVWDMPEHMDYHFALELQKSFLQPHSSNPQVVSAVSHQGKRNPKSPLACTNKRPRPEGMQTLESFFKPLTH
#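 Pol eta (10 nM) was preincubated with compounds for 15 min at room temperature, after which fluorescent replication substrate (50 nM final) was added to start the reaction. Fluorescence was read kinetically at 0 and 10 min.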
# WRN helicase inh: blocks human WRN helicase; actives 0.46% (n = 360,000); WRN helicase unwinding, fluorescent forked duplex, kinetic; Potency, µM (titrated, usually from 114 µM), actives largely listed as inhibitors; AID 651768; Q14191; further: nearly all actives have a fitted effect of over 55% in size
#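 Fluorescence dequenching readout, ex 525 nm/em 598 nm, kinetic mode: forked duplex DNA (100 nM final) with adjacent fluorophore and quencher unwound by WRN (20 nM final) with 2 mM ATP. Compound preincubation 15 min, room temperature.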
# FEN1 inhibitor: inhibitors of human flap endonuclease 1. Recombinant FEN1 flap cleavage, fluorescence, 15 min. Potency, µM (top dose mostly 114 µM), hits mostly inhibitors. P39748. actives 0.35% (n = 390,000); further: nearly all actives have a fitted effect of over 65% in size
#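 FEN1 at 10 nM preincubated with compounds 15 min at room temperature, then flap DNA substrate added at 50 nM final. Signal read at 0 and 15 min; concentration-response fitted with four-parameter Hill equation.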
# Pol kappa inh-1: DNA polymerase kappa (human) inhibition | actives 0.53% (n = 400,000) | Q9UBT6 | Potency, µM (top dose mostly 107 µM), hits mostly inhibitors | purified Pol kappa, fluorescent DNA synthesis assay, 10 min
#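 Readout: fluorescence, taken kinetically at 0 and 10 min. Conditions: 10 nM Pol kappa, 15 min RT compound preincubation, 50 nM substrate final. Controls: enzyme-free buffer wells.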
# GALK confirm: galactokinase (human) inhibition, confirmation; purified GALK, Kinase-Glo ATP depletion luminescence; shares compounds with Pol eta inh-1; AID 2015; actives 70% (n = 150); Potency, µM (titrated, usually from 115 µM), usual class: inhibitors
# GALK redox cs: generates H2O2 by redox cycling, flagging GALK artifacts; shares compounds with Pol eta inh-1; Phenol red-HRP H2O2 redox cycling, absorbance 600 nm; Potency, µM (top dose mostly 115 µM), hits mostly inhibitors; actives 40% (n = 150)
# HEK293 viability: counter-screen for GALK inhibitors: HEK293 cell cytotoxicity. shares compounds with Pol eta inh-1. Potency, µM (highest dose often 46.1 µM), hits mostly inhibitors. actives 10% (n = 170). HEK-293 viability, ATP luminescence (CellTiter-Glo), 24/48 h
# Pol kappa inh-2: Pol kappa (human) inhibition, cherry-pick confirmation; actives 76% (n = 920); Potency, µM, hits mostly inhibitors; purified Pol-kappa, fluorescent strand-displacement substrate; shares compounds with Pol eta inh-1
# Pol eta inh-2: confirmation of human DNA polymerase eta inhibitors; Potency, µM, most hits filed as inhibitors; Pol eta primer extension, TAMRA/BHQ fluorescence, 10 min; AID 720502; actives 64% (n = 2,600); shares compounds with Pol eta inh-1
# A number is an active result; n = inactive; u = inconclusive; x = no result given; [ ] = remark or other dose. Only some compounds are listed: those with a hit (about 2.4% of all), similar ones and a draw of the others. The call rests on the fitted dose curve; in most records, active means well fitted curve in the direction sought with a large enough effect; inconclusive means small, poorly fitted or top-dose-only effect, or another doubt; inactive means no such curve, though single readings can be large; an effect the other way counts as inactive or inconclusive.
SMILES,Pol iota inh,Pol beta inh,Pol eta inh-1,WRN helicase inh,FEN1 inhibitor,Pol kappa inh-1,Pol eta inh-2,others
O=C(C[n+]1cccc2cccc(O)c21)c1ccc2ccccc2c1,n,x,x,x,n,n,x,
Cc1ccc([C@@H]2CC=C(C(=O)O)[C@H](c3ccc(C(C)(C)C)cc3)N2S(=O)(=O)c2ccc(C)cc2)cc1,u,x,89.1µM,n,n,n,x,Pol kappa inh-2=u
Cc1cccc(N2CCN(C(=O)CN3CCSc4ccccc43)CC2C)c1 (stereo unspecified),n,n,n,x,n,n,x,
O=[N+]([O-])c1ccc(Cl)c2c1C1C=CCC1C(c1ccccn1)N2 (stereo unspecified),u,35µM,50µM,u,n,u,u,
O=C(Nc1nc(-c2ccco2)c(-c2ccco2)s1)c1cnccn1,50µM,x,u,n[11.6 µM],n,u,76,
CCCCCCCCCCCCCCCC(=O)OC[C@@H](COP(=O)([O-])OCC[N+](C)(C)C)OC(=O)CCCCCCCCCCCCCCC,x,x,x,x,x,n,x,
O=S(=O)(c1ccccc1)N1CCC2(CCN(c3cccc(-c4ccccc4)c3)CC2)CC1,x,x,x,x,x,n,x,
NC(C(=O)O)c1cc(O)cc(O)c1 (stereo unspecified),x,x,x,x,x,n[19.4 µM],x,
Cc1nc(Nc2ccc(C(=O)O)cc2)nc(Nc2ccc(C(=O)O)cc2)c1[N+](=O)[O-],44.7µM,n,35.5µM,n[11.6 µM],u,u,37.9,
COC(=O)c1ccc(Cn2nnc3sc4c(c3c2=O)CCCC4)cc1,n,u,x,x,n,n,x,
CN(C)N=Nc1ccc(S(N)(=O)=O)cc1,n,n,n,n,n,n,x,
O=S(=O)(c1ccccc1C(F)(F)F)N1CCN(c2nc(-c3ccccc3)nc3ccccc23)CC1,n,x,x,x,n,n,x,
O=C1CCCC(O)=C1Sc1ccccc1C(=O)O,32µM,10µM,8.9µM,n[11.6 µM],u,u,60,
Cc1ccc(C)c(-c2ccc(=O)n(C(C)C(=O)Nc3ccccc3C(F)(F)F)n2)c1 (stereo unspecified),n,n,n,x,n,n,x,
N#Cc1c(/N=C/c2ccc(-c3ccc(C(=O)O)c(Cl)c3)o2)sc2c1CCCC2,n,x,22µM,n,n,n,u,
Cc1nn(CC(=O)NC2C(=O)N3C(C(=O)O)=C(CSc4nnnn4C)CSC23)cc1Br (stereo unspecified),n,32µM,u,n[11.6 µM],n,n,76,
CCOc1ccc(Br)cc1/C=N/O,n,n,n,n,n,n,x,
Cc1cccc(NC(=O)CCS(=O)(=O)c2cc(Br)cc3c2N(C(=O)C2CC2)CC3)c1,n,n,n,x,n,n,x,
O=S(=O)(Nc1nc(-c2ccco2)c(-c2ccco2)s1)c1ccc(F)cc1F,x,x,28.2µM,u,x,x,u,Pol kappa inh-2=u
Cc1cc2ccccc2c[n+]1C1CCCCC1,n,x,x,x,n,n,x,
COc1ccc(CNc2ccnc(-c3ccc(N(C)C)cc3)n2)c(OC)c1,x,x,x,x,x,n,x,
O=C(C[N+]12CCCc3cccc(c31)CCC2)c1ccccc1,n,x,x,x,u,n,x,
O=C1C[C@H](c2ccccc2Cl)N1S(=O)(=O)c1ccccc1[N+](=O)[O-],n,x,x,x,n,n,x,
Cc1ccc(CSCC(Nc2ccc(C(=O)O)cc2[N+](=O)[O-])C(=O)O)cc1 (stereo unspecified),n,n,n,n,n,n,x,
CCOC(=O)c1ccc(NC(=O)c2c(NCc3cccs3)sc3c2CCCCC3)cc1,u,u,79.4µM,x,u,n,u,
SMILES,Pol iota inh,Pol beta inh,Pol eta inh-1,WRN helicase inh,FEN1 inhibitor,Pol kappa inh-1,Pol eta inh-2,others
CCOC(=O)C1=C(O)/C(=C\c2ccc(CNC(=O)C(=O)Nc3ccccc3)o2)N=C1C,18µM,8.9µM,10µM,u,n,u,48,Pol kappa inh-2=53
Cc1ccc2[nH]c(=O)c(CN(CCCO)Cc3nnnn3Cc3ccccc3)cc2c1,n,x,x,x,n,n,x,
O=C(COc1ccc(F)cc1)Nc1nc(-c2cccnc2)cs1,x,x,35µM,n,x,x,u,
COc1cc(/C=C2\C(=N)N3N=C(S(C)(=O)=O)SC3=NC2=O)ccc1OS(=O)(=O)c1ccccc1,x,u,x,x,x,x,x,GALK confirm=37.5µM;GALK redox cs=n;HEK293 viability=n
CCN1CCN(c2cc(C)c3cc(NC(=O)/C=C/c4cccc(Cl)c4)ccc3n2)CC1,n,n,n,x,u,n,x,
CC(=O)c1ccc(N2CCN(S(=O)(=O)c3ccc(-c4coc(C)n4)cc3)CC2)cc1,u,45µM,79µM,x,n,n,u,
CCNc1nc(C#N)nc(N2CCOCC2)n1,n,x,x,x,n,n,x,
O=[n+]1c2c(n([O-])c3cc(F)c(N4CCCC4)cc31)CCC2,u,x,u,u,n,u,u,
CCOc1cccc(CNn2cnnc2)c1OCc1ccccc1Cl,n,n,n,n,n,n,x,
Cc1nnc(SCC2=C(C(=O)O)N3C(=O)C(NC(=O)Cn4nc(C(F)F)c(Cl)c4C)C3SC2)s1 (stereo unspecified),n,25.1µM,20µM,u,n,50.1µM,75.7,
NS(=O)(=O)c1ccc(-c2ccc(/C=N/Nc3ccc(C(=O)O)cc3)o2)cc1,50µM,n,28µM,n,u,u,u,
Cc1cc(=O)oc2c(CN3CCCC3)c(O)c(Cl)cc12,n,u,u,n,n,n,x,
C=C1C=C(C(F)F)n2ncc(C(=O)NCc3ccc(Cl)cc3)c2N1,n,x,x,x,n,n,x,
C/C(=N\Nc1ccc(C(=O)O)cc1)c1ccc2c(c1)Nc1ccccc1S2,22.4µM,u,25.1µM,n,u,u,75.7,
Cc1ccc(S(=O)(=O)NC(=O)c2ccc(-c3ccc(C)c4ccccc34)o2)cc1,u,u,31.6µM,u,n,u,u,
COc1ccc(-c2nnc(SCC(=O)NC3CCCC3)nc2-c2ccc(OC)c(OC)c2)cc1OC,n,n,n,x,n,n,x,
